Source: the supplement of paper PMC6555819

Tests used:
Experiment in all cases: PBM binding z-score (relative to random genomic background probes); higher = stronger binding; sequences stand for … in GC…GCGATTGACAGCGTAGAATGAAGG
[1] = system: FXR:RXRa (NR concentration 270 nM, RXRa partner concentration 90 nM)
How it was run: (§1)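 Ligand-free nuclear receptor dimers were bound for 1 h to custom Agilent 4×180K protein-binding microarrays. Detection used antibodies against each partner (one per run). Binding z-scores rest on regression-normalized fluorescence, with random background probes as the reference.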

[2] = system: LXRa:RXRa (NR concentration 270 nM, RXRa partner concentration 90 nM)
How it was run: as §1

[3] = system: LXRa homodimer (NR concentration 270 nM)
How it was run: as §1

[4] = system: LXRb:RXRa (NR concentration 270 nM, RXRa partner concentration 90 nM)
How it was run: as §1

[5] = system: LXRb homodimer (NR concentration 270 nM)
How it was run: as §1

[6] = system: PPARa:RXRa (NR concentration 270 nM, RXRa partner concentration 90 nM)
How it was run: as §1

[7] = system: PPARg:RXRa (NR concentration 180 nM, RXRa partner concentration 90 nM)
How it was run: as §1

[8] = system: PPARg:RXRa 270nM:90nM, anti-RXR (NR concentration 270 nM, RXRa partner concentration 90 nM)
How it was run: as §1

[9] = system: PPARg:RXRa 30nM:10nM, anti-RXR (NR concentration 30 nM, RXRa partner concentration 10 nM)
How it was run: as §1

[10] = system: PPARg:RXRa 90nM:30nM, anti-RXR (NR concentration 90 nM, RXRa partner concentration 30 nM)
How it was run: as §1

[11] = system: PPARg:RXRa DBDmut IVT, anti-RXR (DBD mutation: RXRa K156A/R161A, NR concentration 270 nM, RXRa partner concentration 90 nM)
How it was run: as §1

[12] = system: PPARg:RXRa IVT, anti-PPARg (NR concentration 270 nM, RXRa partner concentration 90 nM)
How it was run: as §1

[13] = system: PPARg DBDmut:RXRa IVT, anti-PPARg (DBD mutation: PPARg1 K132A/R137A, NR concentration 270 nM, RXRa partner concentration 90 nM)
How it was run: as §1

[14] = system: PPARg DBDmut IVT, anti-PPARg (DBD mutation: PPARg1 K132A/R137A, NR concentration 270 nM)
How it was run: as §1

[15] = system: PPARg homodimer (NR concentration 180 nM)
How it was run: as §1

[16] = system: PXR:RXRa (NR concentration 270 nM, RXRa partner concentration 90 nM)
How it was run: as §1

[17] = system: PXR homodimer (NR concentration 270 nM)
How it was run: as §1

[18] = system: RARa:RXR (NR concentration 270 nM, RXRa partner concentration 90 nM)
How it was run: as §1

[19] = system: RARa homodimer (NR concentration 270 nM)
How it was run: as §1

[20] = system: RARb:RXRa (NR concentration 270 nM, RXRa partner concentration 90 nM)
How it was run: as §1

| Sequence | PBM binding z-score [1] | PBM binding z-score [2] | PBM binding z-score [3] | PBM binding z-score [4] | PBM binding z-score [5] | PBM binding z-score [6] | PBM binding z-score [7] | PBM binding z-score [8] | PBM binding z-score [9] | PBM binding z-score [10] | PBM binding z-score [11] | PBM binding z-score [12] | PBM binding z-score [13] | PBM binding z-score [14] | PBM binding z-score [15] | PBM binding z-score [16] | PBM binding z-score [17] | PBM binding z-score [18] | PBM binding z-score [19] | PBM binding z-score [20] |
| --- | --- | --- | --- | --- | --- | --- | --- | --- | --- | --- | --- | --- | --- | --- | --- | --- | --- | --- | --- | --- |
| TCGAGTACGTTAGTCGGGGCATTCAGCCAACATA | -0.454 | -0.474 | -0.665 | 0.0371 | -1.12 | 0.167 | -0.163 | 0.223 | 0.88 | 0.775 | 0.607 | -0.44 | -0.411 | -0.712 | -0.34 | -0.0967 | -0.478 | -0.134 | -0.667 | 0.019 |
| ACTAGCAGGGCAAGTTTGGGTCACTCAAACAAAG | 1.11 | 0.854 | -0.346 | 1.07 | -0.746 | 1.85 | 0.29 | 0.531 | -0.392 | 0.0112 | 2.04 | 1.96 | -0.127 | -0.121 | 0.449 | 1.13 | -0.488 | 2.07 | -0.817 | 2.43 |
| ATATGTAGGTTAGCTGGGGTCATTCGGACTAGGC | 4.85 | 5.8 | 3.75 | 4.73 | 1.58 | 5.11 | 5.79 | 5.43 | 3 | 4.4 | 6.85 | 6.3 | 3.21 | 1.98 | 4.23 | 6.74 | 5.39 | 6.34 | 1.19 | 3.05 |
| AATACAGGGTCATCGTAGGCCTGAGTACGCACAG | 7.54 | 5.77 | 1.91 | 4.6 | 1.13 | 5.95 | 6.49 | 5.92 | 2.71 | 4.74 | 2.91 | 4.07 | 1.77 | 1.33 | 2.11 | 4.23 | 0.334 | 4.79 | 0.501 | 4.43 |
| CGTGAAAGTTCAAGGTAACGTAACAGAAAGCAGC | 5.94 | 5.62 | 2.82 | 3.12 | 0.85 | 4.54 | 3.2 | 4.01 | 1.51 | 3.03 | 0.31 | 1.59 | 1.08 | 0.978 | 2.81 | 4.03 | 2.44 | 3.46 | 0.962 | 4.93 |
| TCTAGTTGGTCAAAGGTCACAAACTCGAAATGCG | 4.94 | 5.27 | 3.15 | 5.16 | 1.49 | 6.4 | 10.9 | 9.72 | 9.69 | 10.3 | 3.16 | 5.98 | 1.2 | 1.06 | 3.78 | 5.56 | 1.54 | 6.79 | 3.07 | 4.77 |
| CCTTCTGGGCCAAAAAGGTCATTGATGCCGATAA | 3.46 | 4.33 | 2.97 | 3.9 | 0.645 | 4.48 | 2.52 | 3.9 | 1.16 | 2.59 | 3.91 | 3.68 | -0.102 | -0.685 | 3.67 | 4.74 | 4.12 | 5.1 | 1.14 | 3.83 |
| CTCGAAAGGTCGTGCTCATGTGAGTATACCAAAC | 5.17 | 3.72 | 0.36 | 3.54 | 0.234 | 5.08 | 2.86 | 3.9 | 0.836 | 2.6 | 1.04 | 1.63 | 0.526 | 0.798 | 1.16 | 3.17 | 0.0761 | 4.03 | 0.231 | 4.13 |
| ATATGTAGCTTACATCCGGGTCATTCAGGCTATG | 1.18 | 1.36 | 0.618 | 1.73 | 0.372 | 2.39 | 0.959 | 0.733 | 0.448 | 0.268 | 0.48 | 1.48 | 1.08 | 0.976 | 0.783 | 2.42 | 1.38 | 2.54 | 0.0612 | 1.31 |
| CTCGAGAGGTCGGTTGAGGTGAGTATACGGATAA | 2.48 | 1.8 | -0.0602 | 2.2 | -0.474 | 2.93 | 0.425 | 0.591 | -0.178 | 0.092 | 0.581 | 0.606 | -0.792 | -0.363 | 0.728 | 3.5 | 0.389 | 2.64 | -0.682 | 2.05 |
| CCGATTAGTTGACCATAAGGGCAACCGAAGCTCG | 0.669 | 0.102 | -0.113 | 0.217 | -0.191 | 0.52 | 0.357 | 0.312 | -0.22 | 0.0545 | 0.626 | 0.151 | 0.0233 | -0.144 | 0.907 | 0.523 | 0.00458 | 0.703 | 0.65 | 1.46 |
